Laboratory results: the supplement of paper PMC9262897, “Low-cost anti-mycobacterial drug discovery using engineered E. coli” (Nature Communications, 2022)
Structures can show the parent of a compound that is named as a salt. ± gives the standard deviation of the averaged measurements.

The compounds below were run on E. coli TESEC Mtb Asd (assay: growth (OD600 after 10 h); higher = more growth (less inhibition)). Conditions: arabinose induction (level): High; compound 0.1 mM; raw OD600 reference: median of DMSO wells 0.331, cell-free background 0.041.
Protocol: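 TESEC E. coli strains in which the native enzyme is deleted and replaced by arabinose-inducible Mtb Asd, DapB, CysH or TrpD, each grown in its selective medium. Strains were screened against the Prestwick library at 0.1 mM and 1% DMSO in 384-well format at low and high arabinose induction. Growth is read as OD600 after 10 h in triplicate.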
Work on `C=CCOc1ccccc1OCC(O)CNC(C)C` (configuration not stated) [Oxprenolol hydrochloride] yielded a growth of 0.332 ± 0.062.
In the case of `CCOc1ccc2c(c1)C(C)=CC(C)(C)N2` [Ethoxyquin], the growth is reported as 0.353 ± 0.083.
`CC1Cc2ccccc2N1NC(=O)c1ccc(Cl)c(S(N)(=O)=O)c1` (configuration not stated) [Indapamide] showed a growth of 0.224 ± 0.01.
In the case of `CCC(=O)OCC(=O)[C@@]1(OC(=O)CC)[C@H](C)C[C@H]2[C@H]3[C@H]([C@@H](O)C[C@@]21C)[C@@]1(C)C=CC(=O)C=C1C[C@H]3Cl` [Alclometasone dipropionate], the growth is reported as 0.209 ± 0.013.
For `Cc1scc2c1N(C(=O)CN1CCN(C)CC1)c1ccccc1NC2=O` [Telenzepine dihydrochloride], the growth was 0.321 ± 0.083.
`O=C1CC[C@@H](C(=O)N2CSC[C@H]2C(=O)O)N1` [Pidotimod] was tested, and the growth was 0.271 ± 0.059.
In the case of `CCC1NC(=O)c2cc(S(N)(=O)=O)c(Cl)cc2N1` (configuration not stated) [Quinethazone], the growth is reported as 0.419 ± 0.029.
With `CN1CCCN(C(c2ccccc2)c2ccc(Cl)cc2)CC1` (configuration not stated) [Homochlorcyclizine dihydrochloride] the growth was 0.123 ± 0.011.
For `C1N2CN3CN1CN(C2)C3` [Methenamine], the growth was 0.345 ± 0.048.
`CC(C)(O/N=C(\C(=O)N[C@@H]1C(=O)N2C(C(=O)[O-])=C(C[n+]3ccccc3)CS[C@H]12)c1csc(N)n1)C(=O)O` [Ceftazidime pentahydrate] gave a growth of 0.113 ± 0.0029.
For `CC(C(O)c1ccc(O)cc1)N1CCC(Cc2ccccc2)CC1` (configuration not stated) [Ifenprodil tartrate], the growth was 0.313 ± 0.065.
For `CCN(CC)CCNC(=O)c1ccc(N)cc1` [Procainamide hydrochloride], the growth was 0.341 ± 0.0095.
Compound `CC[C@H]1OC(=O)[C@H](C)[C@@H](O[C@H]2C[C@@](C)(OC)[C@@H](O)[C@H](C)O2)[C@H](C)[C@@H](O[C@@H]2O[C@H](C)C[C@H](N(C)C)[C@H]2O)[C@](C)(O)C[C@@H](C)CN(C)[C@H](C)[C@@H](O)[C@]1(C)O` [Azithromycin] has a growth of 0.0597 ± 0.003.
`OC(CCN1CCCCC1)(c1ccccc1)C1CCCCC1` (configuration not stated) [Trihexyphenidyl-D,L Hydrochloride] gave a growth of 0.299 ± 0.04.
For `CN1C(C(=O)Nc2ccccn2)=C(O)c2ccccc2S1(=O)=O` [Piroxicam], the growth was 0.321 ± 0.013.
Work on `c1ccc(CN(CC2=NCCN2)c2ccccc2)cc1` [Antazoline hydrochloride] yielded a growth of 0.355 ± 0.017.
`CCCc1nc2c(C)cc(-c3nc4ccccc4n3C)cc2n1Cc1ccc(-c2ccccc2C(=O)O)cc1` [Telmisartan] was tested, and the growth was 0.2439 ± 0.00056.
`Nc1nc(F)nc2c1ncn2[C@@H]1O[C@H](CO)[C@@H](O)[C@@H]1O` [Fludarabine] showed a growth of 0.272 ± 0.031.
In the case of `CN1CCOC(c2ccccc2)c2ccccc2C1` (configuration not stated) [Nefopam hydrochloride], the growth is reported as 0.187 ± 0.03.
With `NCCCC(O)(P(=O)(O)O)P(=O)(O)O` [Alendronate sodium] the growth was 0.343 ± 0.043.
In the case of `Clc1ccccc1C(c1ccccc1)(c1ccccc1)n1ccnc1` [Clotrimazole], the growth is reported as 0.0468 ± 0.00044.
Compound `O=C1c2cccc(O)c2C(=O)c2c(O)cccc21` [1,8-Dihydroxyanthraquinone] has a growth of 0.187 ± 0.013.
For `CC(N/C(=N\C#N)Nc1ccncc1)C(C)(C)C` (configuration not stated) [Pinacidil], the growth was 0.369 ± 0.037.
`COc1ccc2c(c1)c(CC(=O)OCC(=O)O)c(C)n2C(=O)c1ccc(Cl)cc1` [Acemetacin] showed a growth of 0.21 ± 0.078.
In the case of `O=C(O)c1ccccc1C(=O)Nc1ccc(S(=O)(=O)Nc2nccs2)cc1` [Phthalylsulfathiazole], the growth is reported as 0.468 ± 0.023.
With `c1ccc2c(c1)CCCC2C1=NCCN1` (configuration not stated) [Tetrahydrozoline hydrochloride] the growth was 0.435 ± 0.062.
`Cc1nnc(NS(=O)(=O)c2ccc(N)cc2)s1` [Sulfamethizole] gave a growth of 0.326 ± 0.045.

Same assay, conditions: arabinose induction (level): Low; compound 0.1 mM; raw OD600 reference: median of DMSO wells 0.417, cell-free background 0.041
`COc1cc(C(=O)NS(=O)(=O)c2ccccc2C)ccc1Cc1cn(C)c2ccc(NC(=O)OC3CCCC3)cc12` [Zafirlukast] showed a growth of 0.12 ± 0.047.
`NNc1nncc2ccccc12` [Hydralazine hydrochloride] gave a growth of 0.25 ± 0.021.
Work on `Nc1c2c(nc3ccccc13)CCCC2O` (racemic) [Hydroxytacrine maleate (R,S)] yielded a growth of 0.257 ± 0.034.
In the case of `CCN(CC)CCOC(=O)C1(C2CCCCC2)CCCCC1` [Dicyclomine hydrochloride], the growth is reported as 0.21 ± 0.049.
`O=C(Oc1cccc2cccnc12)c1ccccc1` [Benzoxiquine] showed a growth of 0.289 ± 0.017.
`O=C1CC2(CCCC2)CC(=O)N1CCCCN1CCN(c2ncccn2)CC1` [Buspirone hydrochloride] was tested, and the growth was 0.439 ± 0.046.
With `CCN(CC)C(=O)C1(c2ccccc2)CC1CN` (configuration not stated) [Milnacipran hydrochloride] the growth was 0.385 ± 0.033.
Compound `CCN(CC)CC#CCOC(=O)C(O)(c1ccccc1)C1CCCCC1` (configuration not stated) [Oxybutynin chloride] has a growth of 0.191 ± 0.033.
For `C[C@]12C=CC(=O)C=C1CC[C@H]1[C@@H]3C[C@@H](O)[C@](O)(C(=O)CO)[C@@]3(C)C[C@H](O)[C@@]12F` [Triamcinolone], the growth was 0.452 ± 0.014.
For `O=C(CCCCC(=O)Nc1c(I)cc(I)c(C(=O)O)c1I)Nc1c(I)cc(I)c(C(=O)O)c1I` [Iodipamide], the growth was 0.452 ± 0.049.
`CCN(CCO)CCCC(C)Nc1ccnc2cc(Cl)ccc12` (configuration not stated) [Hydroxychloroquine sulfate] was tested, and the growth was 0.352 ± 0.013.
Work on `Cc1ccsc1/C=C/C1=NCCCN1C` [Morantel tartrate] yielded a growth of 0.379 ± 0.034.
For `Cc1noc(NS(=O)(=O)c2ccc(N)cc2)c1C` [Sulfisoxazole], the growth was 0.386 ± 0.073.
Compound `C=CCOc1ccccc1OCC(O)CNC(C)C` (configuration not stated) [Oxprenolol hydrochloride] has a growth of 0.368 ± 0.013.
`CCOc1ccc2c(c1)C(C)=CC(C)(C)N2` [Ethoxyquin] gave a growth of 0.305 ± 0.042.
`CC1Cc2ccccc2N1NC(=O)c1ccc(Cl)c(S(N)(=O)=O)c1` (configuration not stated) [Indapamide] gave a growth of 0.442 ± 0.03.
Compound `CCC(=O)OCC(=O)[C@@]1(OC(=O)CC)[C@H](C)C[C@H]2[C@H]3[C@H]([C@@H](O)C[C@@]21C)[C@@]1(C)C=CC(=O)C=C1C[C@H]3Cl` [Alclometasone dipropionate] has a growth of 0.459 ± 0.032.
In the case of `Cc1scc2c1N(C(=O)CN1CCN(C)CC1)c1ccccc1NC2=O` [Telenzepine dihydrochloride], the growth is reported as 0.442 ± 0.025.
With `O=C1CC[C@@H](C(=O)N2CSC[C@H]2C(=O)O)N1` [Pidotimod] the growth was 0.415 ± 0.024.
`CCC1NC(=O)c2cc(S(N)(=O)=O)c(Cl)cc2N1` (configuration not stated) [Quinethazone] showed a growth of 0.445 ± 0.051.
`CN1CCCN(C(c2ccccc2)c2ccc(Cl)cc2)CC1` (configuration not stated) [Homochlorcyclizine dihydrochloride] gave a growth of 0.152 ± 0.015.
Work on `C1N2CN3CN1CN(C2)C3` [Methenamine] yielded a growth of 0.33 ± 0.051.
With `CC(C)(O/N=C(\C(=O)N[C@@H]1C(=O)N2C(C(=O)[O-])=C(C[n+]3ccccc3)CS[C@H]12)c1csc(N)n1)C(=O)O` [Ceftazidime pentahydrate] the growth was 0.0679 ± 0.011.
In the case of `CC(C(O)c1ccc(O)cc1)N1CCC(Cc2ccccc2)CC1` (configuration not stated) [Ifenprodil tartrate], the growth is reported as 0.427 ± 0.028.
`CCN(CC)CCNC(=O)c1ccc(N)cc1` [Procainamide hydrochloride] gave a growth of 0.42 ± 0.039.
`CC[C@H]1OC(=O)[C@H](C)[C@@H](O[C@H]2C[C@@](C)(OC)[C@@H](O)[C@H](C)O2)[C@H](C)[C@@H](O[C@@H]2O[C@H](C)C[C@H](N(C)C)[C@H]2O)[C@](C)(O)C[C@@H](C)CN(C)[C@H](C)[C@@H](O)[C@]1(C)O` [Azithromycin] showed a growth of 0.0647 ± 0.0021.
`OC(CCN1CCCCC1)(c1ccccc1)C1CCCCC1` (configuration not stated) [Trihexyphenidyl-D,L Hydrochloride] showed a growth of 0.43 ± 0.071.
`CN1C(C(=O)Nc2ccccn2)=C(O)c2ccccc2S1(=O)=O` [Piroxicam] was tested, and the growth was 0.282 ± 0.042.
Work on `c1ccc(CN(CC2=NCCN2)c2ccccc2)cc1` [Antazoline hydrochloride] yielded a growth of 0.441 ± 0.017.
Work on `CCCc1nc2c(C)cc(-c3nc4ccccc4n3C)cc2n1Cc1ccc(-c2ccccc2C(=O)O)cc1` [Telmisartan] yielded a growth of 0.41 ± 0.024.
`Nc1nc(F)nc2c1ncn2[C@@H]1O[C@H](CO)[C@@H](O)[C@@H]1O` [Fludarabine] was tested, and the growth was 0.222 ± 0.035.
`CN1CCOC(c2ccccc2)c2ccccc2C1` (configuration not stated) [Nefopam hydrochloride] showed a growth of 0.401 ± 0.045.
In the case of `NCCCC(O)(P(=O)(O)O)P(=O)(O)O` [Alendronate sodium], the growth is reported as 0.414 ± 0.04.
`Clc1ccccc1C(c1ccccc1)(c1ccccc1)n1ccnc1` [Clotrimazole] showed a growth of 0.0472 ± 0.0021.
`O=C1c2cccc(O)c2C(=O)c2c(O)cccc21` [1,8-Dihydroxyanthraquinone] gave a growth of 0.147 ± 0.0069.
With `CC(N/C(=N\C#N)Nc1ccncc1)C(C)(C)C` (configuration not stated) [Pinacidil] the growth was 0.412 ± 0.03.
In the case of `COc1ccc2c(c1)c(CC(=O)OCC(=O)O)c(C)n2C(=O)c1ccc(Cl)cc1` [Acemetacin], the growth is reported as 0.211 ± 0.012.
`O=C(O)c1ccccc1C(=O)Nc1ccc(S(=O)(=O)Nc2nccs2)cc1` [Phthalylsulfathiazole] gave a growth of 0.445 ± 0.036.
With `c1ccc2c(c1)CCCC2C1=NCCN1` (configuration not stated) [Tetrahydrozoline hydrochloride] the growth was 0.437 ± 0.03.
Compound `Cc1nnc(NS(=O)(=O)c2ccc(N)cc2)s1` [Sulfamethizole] has a growth of 0.433 ± 0.018.
